Compounds without any hit were thinned out: in the full panel of roughly 79,000, 15% have a hit. Values without a mark were called inactive. Active and inactive are the calls of the source. No stated cut-off is given here; in the data, active means growth inhibition above about 70%; inactive means the rest.
Tests used:
[1] = NCI Yeast Anticancer Drug Screen. Data for the rad50 strain (AID 155);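 further: 0% = growth of vehicle-only cultures of the same strain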; conditions: S. cerevisiae rad50 strain growth inhibition, hits give high values
Procedure, shortened: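 Growth of the mutant yeast was measured after compound exposure and referenced to vehicle-treated cultures.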

[2] = NCI Yeast Anticancer Drug Screen. Data for the mec2-1 strain (AID 157); conditions: S. cerevisiae mec2-1 strain, hits give high values
Procedure, shortened: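 Using mec2-1 yeast: add compound, measure growth, express inhibition versus vehicle-treated cultures.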

[3] = NCI Yeast Anticancer Drug Screen. Data for the sgs1 mgt1 strain (AID 161);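 further: 0% = growth of cultures given vehicle only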; conditions: S. cerevisiae sgs1 mgt1 strain, hits give high values
Procedure, shortened: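 This yeast growth screen uses a strain with defined DNA-repair lesions; compound-treated growth is compared with vehicle-treated growth.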

[4] = NCI Yeast Anticancer Drug Screen. Data for the cln2 rad14 strain (AID 165);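 further: 0% = growth equal to vehicle treated cultures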; conditions: S. cerevisiae cln2 rad14 strain, hits give high values
Procedure, shortened: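 Yeast strain cln2 rad14, bearing defects in cell cycle control and DNA repair, serves as the test system; values reflect growth inhibition compared with vehicle.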

[5] = NCI Yeast Anticancer Drug Screen. Data for the bub3 strain (AID 167); conditions: S. cerevisiae bub3 mutant strain, hits give high values
Procedure, shortened: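 Whole-cell yeast assay. The mutant strain was incubated with compounds, and growth inhibition was determined by comparison with vehicle-treated cells.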

[6] = NCI Yeast Anticancer Drug Screen. Data for the mlh1 rad18 strain (AID 175); conditions: S. cerevisiae mlh1 rad18 strain growth inhibition, hits give high values
Procedure, shortened: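 Steps: expose repair-defective yeast to compound; measure growth; express inhibition against vehicle-treated controls.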

[7] = at 5.0 µM (retest, dose inferred, filed as 0.5)
[8] = at 50.0 µM (retest, dose inferred, filed as 5.0)

SMILES	growth inhibition [1, 7]	growth inhibition [1, 8]	growth inhibition ([1]; at 50.0 µM)	growth inhibition [2, 7]	growth inhibition [2, 8]	growth inhibition ([2]; at 50.0 µM)	growth inhibition [3, 7]	growth inhibition [3, 8]	growth inhibition ([3]; at 50.0 µM)	growth inhibition [4, 7]	growth inhibition [4, 8]	growth inhibition ([4]; at 50.0 µM)	growth inhibition [5, 7]	growth inhibition [5, 8]	growth inhibition ([5]; at 50.0 µM)	growth inhibition [6, 7]	growth inhibition [6, 8]	growth inhibition ([6]; at 50.0 µM)
C=CCCCCCCCCC(=O)ON(Cc1ccc(O)c(OC)c1)C(=O)C(F)(F)F	3%	73% (active)	70.7% (active)	-7%	66%	84.3% (active)	-8%	67%	89.2% (active)	20%	61%	85.5% (active)	-12%	40%	90.5% (active)	7%	86% (active)	85.9% (active)
CC(COC(=O)C(c1ccccc1)C1C=CCCC1)CN1CCCC1 (configuration not stated)	-1%	60%	70.4% (active)	18%	51%	46.8%	21%	61%	72.8% (active)	4%	34%	86.5% (active)	0%	36%	74.5% (active)	35%	74% (active)	90.3% (active)
CCOC(=O)c1[nH]c(Br)c(-c2ccc(OC)c(OC)c2)c1Br	1%	98% (active)	92.1% (active)	-8%	97% (active)	63.5%	1%	98% (active)	97.2% (active)	26%	99% (active)	88.8% (active)	-2%	99% (active)	88% (active)	8%	97% (active)	94.2% (active)
CC1=CC(=O)[C@@H](O)[C@]2(C)[C@H]3[C@@]4(O)OC[C@]35[C@H]([C@@H](C)[C@H]4O)[C@@H](OC(=O)C(C)(C)CO)C(=O)O[C@@H]5C[C@@H]12	10%	44%	90.7% (active)	15%	45%	90.8% (active)	6%	40%	88.3% (active)	17%	51%	90.5% (active)	6%	39%	92.2% (active)	6%	51%	-7.05%
COc1ccc(C2=CCC3C4CC=C5CC(O)CCC5(C)C4CCC23C)s1 (configuration not stated)	0%	13%	59.7%	-17%	63%	64.1%	-23%	82% (active)	59.6%	-3%	18%	53.5%	-1%	30%	66%	19%	75% (active)	94.7% (active)
O=C(/C=C/c1ccccc1)CCN1CCN(CCC(=O)/C=C/c2ccccc2)CC1	36%	100% (active)	99.2% (active)	56%	100% (active)	99.5% (active)	40%	57%	99.4% (active)	88% (active)	100% (active)	99.4% (active)	36%	99% (active)	99.4% (active)	78% (active)	100% (active)	99.5% (active)
CC1(c2ccc3ccccc3c2)C(C#N)(C#N)C1(C#N)C#N	87% (active)	92% (active)	91.4% (active)	94% (active)	94% (active)	92% (active)	97% (active)	96% (active)	88% (active)	62%	93% (active)	83.2% (active)	96% (active)	93% (active)	91.2% (active)	97% (active)	93% (active)	87.7% (active)
Oc1ccc(N=Nc2ccccc2)c(O)c1.Oc1ccc(N=Nc2ccccc2)c(O)c1.[Cu]	13%	96% (active)	98.1% (active)	16%	98% (active)	98.2% (active)	21%	97% (active)	98.9% (active)	1%	92% (active)	97.3% (active)	15%	95% (active)	97% (active)	12%	96% (active)	97.1% (active)
[N-]=[N+]=NCC(O)c1ccc2c(c1)[nH]c1ccccc12 (configuration not stated)	-11%	30%	47.9%	-7%	30%	29.6%	-5%	41%	27.6%	-8%	23%	81.8% (active)	-4%	36%	64%	24%	68%	75.4% (active)

Reference: PubChem BioAssay (NCI)
